According to PubChem BioAssay (NCATS):
Records with an inconclusive call do not appear. The source made the active and inactive calls. The call rests on the fitted dose curve; in most records, active means well fitted cell-killing curve with a large enough effect; inconclusive means small, poorly fitted or top-dose-only effect, or effect the other way; inactive means flat fitted curve, though single readings scatter.

Assay: MultiTox-Fluor Cytotoxicity Assay - LYMP1-002 - Live Cells (AID 955)
Conditions: LYMP1-002 lymphoblastoid live-cell protease fluorescence viability; series mostly up to 46.1 µM; viability change, negative = cytotoxic: at the top concentration
From the text: NIH Chemical Genomics Center [NCGC]
NIH Molecular Libraries Screening Centers Network [MLSCN]
National Institutes of Environmental Health Sciences [NIEHS]
National Toxicology Program [NTP]
We have developed a 1536-well cell-based assay for quantitative high throughput screening (qHTS) against a number of cell lines to determine in vitro cytotoxicity of small molecules. This particular assay uses a human lymphoblastoid cell line (LYMP1-002) purchased from Coriell Institute.
NCGC Assay Protocol Summary:
The MultiTox-Fluor Cytotoxicity Assay (Promega) is a homogeneous method to simultaneously measure the relative number of live and dead cells in culture by detecting changes in cell membrane integrity. There are two fluorogenic peptide substrates in the assay reagent. Viable cells are determined when the cell-permeant substrate (GF-AFC) enters the cell and is cleaved by protease from live cells resulting in liberated fluorophore. This live-cell protease activity restricted to viable cells is proportional to cell number. The dead cells are determined by using fluorogenic cell-impermeant peptide substrate (bis-AAF-R110) which cleaved by dead cell proteases leaking from damaged cell membrane.
Using the MultiTox-Fluor Cytotoxicity Assay, the relative number of live cells was measured in the lymphoblastoid cell line with complete culture medium following compound treatment for 16 hours. The assay was performed in opaque black Kalypsys 1536-well plates. In the screen, tetraoctylammonium bromide was used as positive control. Library compounds were measured for their ability to cause acute toxicity in the cell line, as reflected by a decrease in live cell protease activity, in a concentration-dependent manner. […] AC50 values were determined from concentration-response data modeled with the standard Hill equation.
qHTS protocol for MultiTox-Fluor Cytotoxicity assay
[Step] [Parameter] [Value] [Description]
1. Reagent; 5 uL; 2500 lymphoblastoid cells/well
2. Time; 5 hr; 37 C incubation
4. Controls; 23 nL; Tetraoctylammonium bromide 6.4pM to 92 uM
5. Time; 16 hr; 37 C incubation
6. Reagent; 5 uL; MuliTox-Fluor Assay reagent
7. Time; 60 min; Room Temperature
8. Detection; live-cell fluorescence (Ex/Em=405/510); EnVision plate reader
Keywords: cell viability, cytotoxicity, lymphoblastoid cell line, fluorescence, NTPHTS, NTPHTS_NCGC, NIEHS, EPA, DSSTox, MLSMR, MLSCN, NIH Roadmap, qHTS, NCGC
On the % scale 0 is the no-effect control and ±100 the full control effect.

SMILES | viability change, negative = cytotoxic
CCCCC(CC)COC(=O)c1ccc(C(=O)OCC(CC)CCCC)c(C(=O)OCC(CC)CCCC)c1 (stereo not given) | -0.481% (inactive)
CC(C)(Cl)Cl | 2.14% (inactive)
O=c1ccc(=O)[nH][nH]1 | 7.8% (inactive)
Cc1ccc(N=C=O)cc1N=C=O | 6.37% (inactive)
CCC[N+](=O)[O-] | 5.6% (inactive)
Cc1cccc(N)c1C | -12.2% (inactive)
c1ccc(C2CO2)cc1 (stereo not given) | -3.31% (inactive)
c1ccc(N=NNc2ccccc2)cc1 | -0.993% (inactive)
Cc1cccc(C)c1N | 9.14% (inactive)
BrC(Br)Br | 5.85% (inactive)
C/C=C/C=O | 6.56% (inactive)
Nc1cc(Cl)cc(Cl)c1 | 2.12% (inactive)
CCOP(=S)(OCC)SCCSCC | 9.46% (inactive)
Nc1c(Cl)cc([N+](=O)[O-])cc1Cl | -1.03% (inactive)
Nn1cnnc1 | -6.93% (inactive)
CN(C)N=O | -1.62% (inactive)
C=CC(=O)OC | 0.936% (inactive)
O=[N+]([O-])c1ccccc1O | -1.46% (inactive)
C=CC=O | -8.23% (inactive)
C=CCOCC1CO1 (stereo not given) | -8.67% (inactive)

SMILES | viability change, negative = cytotoxic
Oc1ccc(Cl)c(Cl)c1 | -5.02% (inactive)
CCOP(=O)(OCC)OCC | -0.525% (inactive)
Oc1c(Cl)cccc1Cl | -9.69% (inactive)
Oc1ccc(Cl)c(Cl)c1Cl | 3.13% (inactive)
O=[N+]([O-])c1ccc(O)c([N+](=O)[O-])c1 | -7.98% (inactive)
Brc1ccc(Oc2ccc(Br)cc2Br)c(Br)c1 | -3.39% (inactive)
CCCCC(=O)Cl | 9.83% (inactive)
O=C(O)C(Cl)Br (stereo not given) | -6.68% (inactive)
O=[N+]([O-])c1ccc(Cl)cc1 | 9.09% (inactive)
O=Cc1ccc2c(c1)OCO2 | 5.8% (inactive)
Nc1ccc(Cc2ccc(N)cc2)cc1 | -4.2% (inactive)
COC(C)(C)C | 3.14% (inactive)
Nc1cccc(Cl)c1 | -0.215% (inactive)
c1ccc2c(c1)CCNC2 | -10.5% (inactive)
ClCCCCl | 6.25% (inactive)
N#C/C(N)=C(/N)C#N | -0.537% (inactive)
ClCCOCOCCCl | 8.44% (inactive)
C(CCOCC1CO1)COCC1CO1 (stereo not given) | -9.69% (inactive)
CCCCCOC(=O)c1ccccc1C(=O)OCCCCC | 13.9% (inactive)
CC(C)(OOC(C)(C)c1ccccc1)c1ccccc1 | -9.44% (inactive)
